aSyn UTR act – Activators via SNCA 5'UTR binding, MLPCN. alpha-synuclein 5'UTR reporter, activators screen. activity score, % (tested at 7.5 µM), hits read low. actives 7.1% (n = 300,000); in the data active means activity score below about -60%
Active calls of the source: *. The list is a sample of the results.

SMILES	aSyn UTR act
CC(=O)c1ccc(OCc2cc(C(=O)N3CCOCC3)no2)cc1	-154.3*
Cc1c(/C=C/C(=O)c2ccc(C(C)C)cc2)cnn1C	-91.6*
O=C(Nc1ncc(Cc2ccc(SC(F)F)cc2)s1)c1ccc(OC(F)F)cc1	-128.6*
O=[N+]([O-])c1cccc(/C=C/c2ccc3cccc(O)c3n2)c1	-82.3*
CCOC(=O)c1c(NC(=O)CSc2cccc[n+]2[O-])sc(C(=O)Nc2ccccc2)c1C	-104.7*
COc1cc(/C=N/NC(=O)c2ccncc2)ccc1OCC(=O)Nc1cccc([N+](=O)[O-])c1	-111.4*
CN(C)c1ccc(CNc2ccc3c(c2)ncn3C(C)(C)C)cc1	-61.6*
Cc1ccc(OCc2nc(-c3cccnc3)no2)cc1C	-124.9*
N/C(=N\OC(=O)c1ccccc1Cl)c1cccc([N+](=O)[O-])c1	-66.9*
CCOc1ccc(/C=N/NC(=O)c2ccccc2NC(=O)c2ccc(OC)cc2)cc1	-71.4*
c1ccc(N2CCN(c3ncccn3)CC2)cc1	-67.7*
O=C(O)CCC(=O)Nc1sc2c(c1C(=O)Nc1ccccc1)CCCCC2	-78.4*
Cc1ccccc1-n1c(C)nnc1SCc1nc2ccccc2s1	-250.0*
Cc1ccc(-c2nc3ccccc3s2)cc1S(=O)(=O)N1CCOCC1	-66.0*
CC(C)(C)c1ccc(/C=C/C(=O)Nc2nncs2)cc1	-87.9*
O=C(N/N=C/c1ccc2c(c1)OCO2)c1cccc(NC(=O)c2ccccc2Cl)c1	-157.9*
Cc1ccc2nc(-c3ccc(SCC(=O)Nc4nnc(C)s4)nc3)[nH]c2c1	-93.7*
Cc1ccccc1Nc1n[nH]c(C)c1[N+](=O)[O-]	-65.0*
CCOC(=O)COc1cccc2c(=O)n(CC(=O)NCc3ccc(F)cc3)ccc12	75.2
CCOC(=O)c1ccc2nc3c(cc2c1)CCS3	-148.5*
COc1ccc(NC(=O)CSc2nc(N)c(C(=O)Nc3ccc(N(C)C)cc3)s2)cc1	-66.2*
Cc1ccc(N=C/C(C(=O)C(F)(F)F)=C(\O)c2cccs2)cc1	-89.2*
O=C(N/N=C/c1ccccn1)c1ccc(N/N=C/c2ccccn2)cc1	-132.4*
O=C(Nc1ccc2[nH]ncc2c1)c1ccccc1	-80.7*
c1ccc(-c2nc(C3CCCCC3)no2)cc1	-203.9*
SMILES	aSyn UTR act
Cc1ccccc1Nc1nc(N)nc(CSc2ccc(F)cc2)n1	-125.1*
CCOC(=O)c1ccc(NCc2nc3ccccc3n2C)cc1	-172.2*
COc1ccc(NC(=O)c2cc(CN3C(=O)c4ccccc4C3=O)ccc2OC)cn1	-85.9*
C/C(N)=C(/C#N)C(=O)CSc1nnc(-c2ccc3c(c2)OCO3)o1	59.7
CCC/C(=N/NC(=O)c1ccc2c(c1)OCO2)c1cccs1	-69.3*
COc1cc(/C=N/NC(=O)c2ccoc2C)ccc1O	-67.1*
N=C1S/C(=C\c2cn[nH]c2-c2ccc(F)cc2)C(=O)N1c1ccccc1F	-108.2*
COc1ccc(/C=N/Nc2ccccn2)cc1OC	-114.5*
CC(=O)c1sc(NC(=O)c2cc(=O)c3ccccc3o2)nc1C	-81.2*
Cc1c(C(=O)Nc2ccc3c(c2)CCC3)cccc1[N+](=O)[O-]	-204.0*
Cc1ccc(N=Cc2sc(O)c3ccccc23)cc1	-236.5*
NC(=O)CSc1nnc(-c2ccc3c(c2)OCO3)o1	-91.3*
Cc1ccc(-c2csc(NC(=O)c3ccco3)n2)cc1C	-208.8*
Cc1cccc(Nc2ncc3c(n2)CC(C)CC3=O)c1 (centres undefined)	-127.4*
Cc1ccc(NC(=O)/C=C/c2cccs2)c([N+](=O)[O-])c1	-160.7*
Brc1ccc(-c2cn3nc4c(nc3n2)CCCC4)cc1	93.1
N#CCCN1CCN(C(=S)c2ccc(-c3cccc(Cl)c3)o2)CC1	-89.3*
COc1ccc(C(=O)N[C@H](C(=O)Nc2nc3ccccc3[nH]2)C(C)C)cc1	106.1
Cc1ccc(C(=O)CSc2nnc(-c3ccco3)n2Cc2ccccc2)cc1	-96.8*
Cc1ccc(-c2nc3ccccc3s2)cc1NC(=O)c1ccc2c(c1)OCO2	-76.2*
Cc1ncoc1C(=O)Nc1ccc(Oc2ccccc2)cc1	-104.0*
COc1ccc(-c2ccc(SCC(=O)c3cccs3)nn2)cc1	-94.5*
Cc1cc(C(=O)CN2CCC(C)CC2)c(C)n1-c1ccc(F)cc1	-97.3*
CCOC(=O)C1=NN(C(=O)c2cccc(Br)c2)C(O)(C(C)(C)C)C1 (centres undefined)	104.7
CC(C)(C)c1cc(NCCCn2ccnc2)n2ncc(-c3ccc(Cl)cc3)c2n1	-109.1*
SMILES	aSyn UTR act
O=C(NC1CCCCC1)C(=S)NCc1ccccc1	-71.1*
CCc1nnc(NC(=O)c2cccc(C(=O)Nc3nnc(CC)s3)n2)s1	66.0
CN(C)c1ccc(/C=N/NC(=O)c2sccc2-n2cccc2)cc1	-150.0*
CCN(C(=O)c1cc2ccccc2oc1=O)c1ccccc1	-123.8*
CCN(CC)C(=O)Cn1cc(C(=O)C(=O)Nc2ccc3c(c2)OCCO3)c2ccccc21	-90.9*
CC(C)(C)c1cc(C(=O)NCCN2CCCC2)cc(C(C)(C)C)c1	-81.9*
CCCn1cnc2cc(NCc3cccs3)ccc21	-161.1*
CCOc1ccc2nc(SCC(=O)c3ccccc3)sc2c1	-100.0*
N#CCn1cc(/C=N/NC(=O)c2cc3c(ccc4ccccc43)o2)c2ccccc21	-112.4*
CCc1ccc(N=c2c([N+](=O)[O-])nn(-c3ccccc3)n2O)cc1	-88.2*
Cc1c(-c2nc(N)nc(Nc3ccc(F)cc3)n2)oc2ccccc12	-95.3*
Cc1nn(-c2ccc(N3CCCCC3)nn2)c(C)c1CCC(=O)Nc1ccc(F)c(F)c1	-65.6*
Cc1cc(C)n2nc(-c3ccc(Br)cc3)cc2n1	-121.9*
OCCCN=c1cc(-c2ccccc2)oc2ccc(Cl)cc12	-440.1*
CCOc1ccc(NC(=O)c2cccc3ccccc23)cc1	-318.2*
O=C(Nc1ccccc1F)C(=O)Nc1cccc2ccccc12	-118.9*
CC(C)c1ccc(C(O)Cc2nc3ccccc3n2C)cc1 (centres undefined)	-102.4*
CC(=O)c1sc(Nc2nc3cc4c(cc3s2)OCO4)nc1C	-178.3*
COc1ccc(CNc2nc3ccccc3n2C)c(O)c1	-133.5*
COc1ccc(O)c(/C=N/NC(=S)Nc2cccc(S(=O)(=O)N(C)C)c2)c1	74.1
CCOC(=O)c1c(C)[nH]c(C(=O)NNC(=O)c2ccccc2)c1C	-67.1*
Cc1ccc(/C=C2\SC(=S)N(CCCC(=O)Nc3cc(C)on3)C2=O)cc1	57.9
COCc1cc(CN2CCCC2)c(O)c2ncccc12	59.1
Oc1[nH]c2ccccc2c1C=Nc1ccccc1	-130.2*
N=c1c(C(=O)NCCN2CCOCC2)cc2c(=O)n3ccccc3nc2n1CCc1ccccc1	-82.8*
SMILES	aSyn UTR act
O=c1[nH]c(COc2ccc(Cl)cc2Cl)nc2ccccc12	-188.9*
O=C(/C=C/Nc1ccc(F)cc1)c1ccco1	-143.6*
CN1N=C2c3ccccc3CCC2C1c1ccc(Cl)cc1 (centres undefined)	-101.2*
CO/N=C/C(=N\Nc1ccc(OC)cc1)C(=O)c1ccc(OC)cc1	-71.0*
CC(=O)O[C@H]1C(=O)[C@@]2(C)C([C@H](OC(=O)c3ccccc3)[C@]3(O)C[C@H](OC(=O)[C@H](O)[C@@H](NC(=O)c4ccccc4)c4ccccc4)C(C)=C1C3(C)C)[C@]1(OC(C)=O)CO[C@@H]1C[C@H]2O (some centres undefined)	101.7
Fc1ccc(OCc2nc(-c3ccc(Br)o3)no2)c(F)c1	-77.0*
O=C(NCc1ccccn1)Nc1cccc(Cl)c1	-176.5*
FC(F)(F)c1ccc(-c2nnc(-c3cccnc3)o2)cc1	-88.0*
CSc1ccccc1NC(=O)COc1ccc(Cl)cc1C	-63.2*
COCCCNC(=O)c1ccc(Cn2c(=O)c3ccccc3n(Cc3ccccc3C#N)c2=O)cc1	54.6
Nc1nc(Cl)nc2ccc(Br)cc12	-122.8*
Cc1cc(C)c2c(N)c(-c3nc4ccccc4[nH]3)sc2n1	-130.8*
O=C(Nc1cccc(-c2nnc(-c3ccccc3)o2)c1)C1CCCCC1	-105.1*
Cc1ccc(NCc2nc3ccccc3n2C)cc1	-111.3*
COc1cccc(-c2nnc(NC(=O)C3CCCCC3)o2)c1	-96.2*
